For 40 compounds, growth results are on record in PubChem BioAssay (NCI).

Compounds without any hit were thinned out: in the full panel of roughly 83,000, 20% have a hit.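 Step 1: grow cells in 96-well plates. Step 2: add test compound at a single concentration. Step 3: incubate 48 h. Step 4: record percent growth.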 Active and inactive are the calls of the source. How the source made its calls: active means growth percent below 10; inactive means the rest.

The assay relates to HL-60(TB) leukemia. The assay can be described thus: NCI-60 one-dose screen, 48 h (100 = growth as untreated, 0 = no growth, -100 = all killed). As to conditions: 10 µM unless noted.
With `CC(C)(C)OC(=O)N1C/C(=C\c2ccccc2)C(=O)/C(=C/c2ccccc2)C1`, the growth is 99.6% (inactive).

Consider `COc1cc(/C=C2\CCCC3=C2NC(C)=NC3c2cc(OC)c(OC)c(OC)c2)cc(OC)c1OC` (stereo not given), for which the growth was -4.1% (active).

Take `CC(C)n1c(NCCc2ccc(O)c(O)c2)nc2c1c(=O)n(C)c(=O)n2C`: the growth was 99.3% (inactive).

For the compound `CCOC(=O)C1CCNC(=O)C1=O` (stereo not given), the growth is 86% (inactive).

Turning to `CN(C)CCNC(=O)c1ccc(-c2nc3ccc4[nH]ncc4c3c3c2C2CCC3C2)cc1` (stereo not given), the growth is -20.6% (active).

As to `CNC(=S)NNC(=O)C1CC1`, the growth is 73.3% (inactive).

For the compound `CCOC(=O)NNc1cccc(Cl)c1`, the growth was 110% (inactive).

Turning to `O=S(=O)(Nc1cc(Cl)ccc1Cl)c1ccc(-c2cnc(C3CC3)o2)cc1`, the growth was 0.302% (active).

With `c1ccc(-c2c(-c3ccccc3)[n+](Cc3ccc4ccccc4c3)c(-c3ccc(-c4nc5ccccc5s4)cc3)n2Cc2ccc3ccccc3c2)cc1`, the growth was -57.2% (active).

As to `COc1ccc(C(=O)/C=C/c2cc(-c3cc(OC)c(OC)c(OC)c3)n[nH]2)cc1`, the growth is 23.2% (inactive).

For `Cc1cc(SCc2ccccc2)nc(N)n1`, the growth was 119% (inactive).

Regarding `Nc1nc2ccccc2c2c(=O)c3cccc(Cl)c3sc12`, the growth was 93.7% (inactive).

As for `O=C(/C(Cl)=N/O)c1ccc(-c2ccccc2)cc1`, the growth was 69.2% (inactive).

Regarding `Cc1ccc(-c2cc(-c3ccc(C)cc3)nc(N3CCN(CCNc4ccnc5cc(Cl)ccc45)CC3)n2)cc1`, the growth was 0.0538% (active).

Consider `COc1cc(-c2ccc(N=Nc3c(O)c(C(=O)Nc4ccccc4OC)cc4ccccc34)c(OC)c2)ccc1N=Nc1c(O)c(C(=O)Nc2ccccc2OC)cc2ccccc12`, for which the growth was 79.2% (inactive).

Consider `Cc1cc2nc(-c3c(-c4ccc(F)cc4)nc4sccn34)[nH]c2cc1C`, for which the growth is 87.3% (inactive).

As for `CCCCCC#CC1OC23CCCCC2C(C#N)(C(=N)O3)C1(C#N)C#N` (stereo not given), the growth was 81% (inactive).

On to `CC(C)CCCCCOC(=O)c1ccccc1SSc1ccccc1C(=O)OCCCCCC(C)C`, for which the growth was 82.2% (inactive).

`CCOC(=O)CN1CCC(C(=O)OCC)CC1`: the growth is 116% (inactive).

Take `COc1cc2nc(-c3ccc(Cl)cc3)cc(OCCCN3CCCC3)c2cc1OC`: the growth was 32.4% (inactive).

For `Cn1cc(C2=C(c3cccc4ccccc34)C(=O)NC2=O)c2cc(Br)ccc21`, the growth is 107% (inactive).

Consider `CC1=NNC(=O)C1CCC(=O)N/N=C(\C)c1ccc2ccccc2c1` (stereo not given), for which the growth was 86.4% (inactive).

Take `OC(COc1cccc2ccccc12)CN1CCN(c2ccccc2Cl)CC1` (stereo not given): the growth is 103% (inactive).

With `CCCCC1=C(Br)C(=O)c2ncccc2C1=O`, the growth was 83.3% (inactive).

In the case of `CCCCCCNCc1cc(C(C)(C)C)cc(CNCCCCCC)c1O`, the growth was -45.1% (active).

Regarding `Nc1nc(N)c2cc(S(=O)(=O)c3cccc(C(F)(F)F)c3)ccc2n1`, the growth is 30.9% (inactive).

For `Nc1ccc(Cl)cn1`, the growth is 100% (inactive).

Take `COc1cc2nc(Cl)nc(Nc3cccc(C(=O)/C=C/c4ccc(Cl)cc4)c3)c2cc1OC`: the growth was 51.7% (inactive).

As to `CN1CCN(c2ccc3nc(-c4ccc5nc(-c6ccc(OCCC(C)(C)C)cc6)[nH]c5c4)[nH]c3c2)CC1`, the growth was 10.5% (inactive).

As to `Cc1cnc(/C=N\NC(N)=S)c2cccc(N)c12`, the growth is -29.7% (active).

Turning to `COc1ccc2nc3cc(Cl)ccc3c(NCCNCC(C)O)c2c1` (stereo not given), the growth was 21.8% (inactive).

With `CN(CCCCCl)P(=O)(OCc1ccc([N+](=O)[O-])o1)C(F)(F)C[C@H](NC(=O)CNC(=O)c1ccc(N=[N+]=[N-])cc1)C(=O)NCCc1ccc(O)cc1` (stereo not given in full), the growth is 62.6% (inactive).

Consider `Cc1c(CC(=O)OCCO)cc(-c2ccc(Cl)cc2)n1-c1ccccc1`, for which the growth is 95.7% (inactive).

Regarding `c1ccc2cc(C[n+]3ccn(CCCCCCCCCCn4cc[n+](Cc5ccc6ccccc6c5)c4)c3)ccc2c1`, the growth is -67.8% (active).

As to `CC1(C)C(N(O)C(=O)Nc2ccc(Cl)cc2)N(c2ccc(Cl)cc2)C(=O)N1CC(=O)N/N=C/C=C/c1ccc([N+](=O)[O-])o1` (stereo not given), the growth is -36% (active).

`N[C@H]1CCC[C@@H]1NCCCCN1C(=O)c2cccc3cccc(c23)C1=O`: the growth was 85.5% (inactive).

`Cc1cc(=O)cc(C)n1-c1ccccc1`: the growth was 103% (inactive).

For `CCOC(=O)[C@@H](C)C[C@H](Cc1ccccc1)NC(=O)c1csc([C@@H](C[C@H](C(C)C)N(C)C(=O)[C@@H](NC(=O)[C@H]2C[C@H](O[Si](C)(C)C(C)(C)C)CCN2C)C(C)C)OC(C)=O)n1`, the growth is -36.9% [9.25 µM] (active).

In the case of `OCC1OC(OC2C(O)C(CO)OC2(CO)OC2OC(CO)C(O)C(O)C2O)C(O)C(O)C1O` (stereo not given), the growth is 129% (inactive).

With `CC(=O)[C@H]1CC[C@H]2[C@@H]3CC[C@H]4CC=CC[C@]4(C)[C@H]3CC[C@]12C`, the growth is 69% (inactive).
